Common to all, as to parameters: scale not given: direction of the effect not stated beside the values
Experiment [1] concerns the target Protein translocase subunit SecA (Escherichia coli (strain K12)) (UniProt P10408). As to the kind of experiment: Assay to Identify E. coli SecA ATPase Inhibitors. As to conditions: 30 µM. It is filed as functional.
Experiment [2] concerns the target T1, Ubiquitin-activating enzyme e1, putative (Leishmania donovani (strain BPK282A1)) (UniProt E9BSI1).
T1 sequence (whole entry): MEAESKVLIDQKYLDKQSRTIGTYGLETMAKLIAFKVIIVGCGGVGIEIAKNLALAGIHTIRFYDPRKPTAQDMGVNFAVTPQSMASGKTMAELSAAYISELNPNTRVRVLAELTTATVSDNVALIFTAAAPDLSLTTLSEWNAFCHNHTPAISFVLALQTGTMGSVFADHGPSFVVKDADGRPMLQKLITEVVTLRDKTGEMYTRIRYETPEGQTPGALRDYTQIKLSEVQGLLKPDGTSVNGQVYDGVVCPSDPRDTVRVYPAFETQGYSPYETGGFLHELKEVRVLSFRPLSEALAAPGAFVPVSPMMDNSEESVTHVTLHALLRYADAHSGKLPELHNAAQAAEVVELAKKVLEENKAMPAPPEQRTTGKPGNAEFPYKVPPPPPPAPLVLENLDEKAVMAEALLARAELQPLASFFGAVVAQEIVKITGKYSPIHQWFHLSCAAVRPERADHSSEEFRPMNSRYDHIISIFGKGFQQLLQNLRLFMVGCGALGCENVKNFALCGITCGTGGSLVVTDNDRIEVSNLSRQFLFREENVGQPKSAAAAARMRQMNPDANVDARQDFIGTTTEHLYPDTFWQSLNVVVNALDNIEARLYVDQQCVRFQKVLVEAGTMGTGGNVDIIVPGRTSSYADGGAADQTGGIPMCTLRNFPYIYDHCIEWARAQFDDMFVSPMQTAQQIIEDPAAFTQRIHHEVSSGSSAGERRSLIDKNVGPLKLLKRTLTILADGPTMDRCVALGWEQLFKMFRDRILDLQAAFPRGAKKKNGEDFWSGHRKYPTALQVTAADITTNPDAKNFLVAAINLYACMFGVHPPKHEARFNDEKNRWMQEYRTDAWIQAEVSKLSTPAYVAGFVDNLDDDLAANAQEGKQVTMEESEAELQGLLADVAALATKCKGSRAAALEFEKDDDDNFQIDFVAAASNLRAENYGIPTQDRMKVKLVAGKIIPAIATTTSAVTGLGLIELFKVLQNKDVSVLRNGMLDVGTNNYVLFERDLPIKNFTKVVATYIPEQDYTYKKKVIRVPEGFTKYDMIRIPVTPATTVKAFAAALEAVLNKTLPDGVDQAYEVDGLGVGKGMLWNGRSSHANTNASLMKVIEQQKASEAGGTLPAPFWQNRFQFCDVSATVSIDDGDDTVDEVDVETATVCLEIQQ
The experiment can be described thus: Leishmania donovani Ubiquitin Activating Enzyme (LdE1). It counts as functional. To be noted: 30 µM.

Experiment [3] concerns the target AMP-activated protein kinase, AMPK (Homo sapiens) (UniProt P54646+O43741+P54619+Q9UGJ0+Q9Y478+Q13131+Q9UGI9). As to the kind of experiment: AMP-dependent Kinase enzyme assay. An in vitro enzyme assay that detects ADP turnover that is directly proportional to AMPK activity. This uses naive AMPK that is activated during the assay with MK-8722. It counts as functional. To be noted: 30 µM.

Experiment [4] addresses Sialic acid-binding Ig-like lectin 9 (Homo sapiens) (UniProt Q9Y336). The experiment can be described thus: Hs-Siglec9 ALPHAscreen SOP 20170721. As to conditions: 10 µM.
A further experiment concerns Trypanosoma cruzi. As to the kind of experiment: Trypanosoma cruzi phosphomannomutase and mannose-1-phosphate guanylyltransferase assay. It counts as functional. As to conditions: 10 µM.
For experiment [5], the target named is T2, Arginase-2, mitochondrial (Homo sapiens) (UniProt P78540).
T2 sequence (whole entry): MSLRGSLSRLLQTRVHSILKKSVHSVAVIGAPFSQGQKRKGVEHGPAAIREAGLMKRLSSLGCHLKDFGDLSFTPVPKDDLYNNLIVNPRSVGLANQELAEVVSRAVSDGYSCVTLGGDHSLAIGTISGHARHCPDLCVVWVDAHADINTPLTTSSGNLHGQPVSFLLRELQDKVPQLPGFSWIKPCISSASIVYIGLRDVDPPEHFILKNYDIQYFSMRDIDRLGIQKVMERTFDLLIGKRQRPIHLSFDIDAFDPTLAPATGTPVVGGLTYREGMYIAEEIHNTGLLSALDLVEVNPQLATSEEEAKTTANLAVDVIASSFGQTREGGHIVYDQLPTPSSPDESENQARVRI
As to the kind of experiment: in vitro enzyme assay to detect the production of urea directly proportional to the activity of Arginase II. Note: in the data most compounds retested in dose-response had high values. It is filed as functional. As to conditions: 33.3 µM.

The target of experiment [6] is T3, Proteasome subunit beta (Trypanosoma cruzi) (UniProt O96673).
T3 sequence (whole entry): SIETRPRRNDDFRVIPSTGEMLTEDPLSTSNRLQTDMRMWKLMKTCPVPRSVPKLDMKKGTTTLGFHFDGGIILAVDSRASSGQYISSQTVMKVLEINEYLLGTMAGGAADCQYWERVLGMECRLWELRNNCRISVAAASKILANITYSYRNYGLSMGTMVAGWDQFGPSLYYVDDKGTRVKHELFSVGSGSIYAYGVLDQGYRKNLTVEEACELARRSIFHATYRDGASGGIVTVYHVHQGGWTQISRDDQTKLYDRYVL
The experiment can be described thus: Trypanosoma cruzi proteasome chymotrypsin-like activity (TcProtChymo) assay. Note: in the data most compounds retested in dose-response had high values. It counts as functional. As to conditions: 9.37 µM.

The next experiment is filed under the species Homo sapiens. As to the kind of experiment: To identify inhibition of the IFN signalling (Jak-Stat) pathway via expression of an eGFP reporter gene under the control of an IFN-stimulated response element (ISRE) containing MxA promoter. As to conditions: 30 µM. It is filed as functional.
In experiment [7] the target is T4, Tyrosyl-tRNA synthetase, putative (Trypanosoma cruzi (strain CL Brener)) (UniProt Q4DSP6).
T4 sequence (whole entry): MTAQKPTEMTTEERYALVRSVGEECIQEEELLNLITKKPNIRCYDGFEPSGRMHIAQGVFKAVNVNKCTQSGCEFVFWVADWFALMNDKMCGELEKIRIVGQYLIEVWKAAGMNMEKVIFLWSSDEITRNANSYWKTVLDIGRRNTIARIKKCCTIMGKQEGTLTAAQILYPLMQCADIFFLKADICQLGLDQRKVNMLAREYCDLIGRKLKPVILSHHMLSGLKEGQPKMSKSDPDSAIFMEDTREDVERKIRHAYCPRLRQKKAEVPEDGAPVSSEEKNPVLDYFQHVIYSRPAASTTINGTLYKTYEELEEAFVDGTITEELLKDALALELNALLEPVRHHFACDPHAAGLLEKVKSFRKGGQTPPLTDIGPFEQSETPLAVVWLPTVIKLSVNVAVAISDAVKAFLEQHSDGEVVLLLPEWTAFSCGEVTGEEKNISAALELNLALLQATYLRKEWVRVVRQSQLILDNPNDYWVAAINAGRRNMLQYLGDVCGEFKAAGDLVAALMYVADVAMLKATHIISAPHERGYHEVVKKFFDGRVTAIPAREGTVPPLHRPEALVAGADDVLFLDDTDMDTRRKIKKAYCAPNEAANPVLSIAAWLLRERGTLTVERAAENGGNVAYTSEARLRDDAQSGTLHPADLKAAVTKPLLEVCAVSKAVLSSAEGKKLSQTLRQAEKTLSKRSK
The experiment can be described thus: Trypanosoma cruzi tyrosyl tRNA synthetase (TcYRS) _High Tyrosine SOP. Note: in the data most compounds retested in dose-response had high values. It is filed as functional. To be noted: 30 µM.

The target in experiment [8] is T4, Tyrosyl-tRNA synthetase, putative (Trypanosoma cruzi (strain CL Brener)). The experiment can be described thus: Trypanosoma cruzi tyrosyl tRNA synthetase (TcYRS) SOP. It is filed as functional. To be noted: 30 µM.
Experiment [9] has as its target Chromo domain-containing protein 1 (Saccharomyces cerevisiae (strain ATCC 204508 / S288c) (Baker's yeast)) (UniProt P32657). As to the kind of experiment: ScCHD-1 Enzyme Inhibition Assay. Note: in the data most compounds retested in dose-response had high values. It is filed as functional. As to conditions: 30 µM.

Experimental findings from ChEMBL document CHEMBL3988442, “University of Dundee, Small-Polar-MMV Screening Library” (2021) are described below.

For some assays here: Measured potencies and affinities stand elsewhere.

Chain of Sialic acid-binding Ig-like lectin 9 (Homo sapiens) (Q9Y336 whole entry): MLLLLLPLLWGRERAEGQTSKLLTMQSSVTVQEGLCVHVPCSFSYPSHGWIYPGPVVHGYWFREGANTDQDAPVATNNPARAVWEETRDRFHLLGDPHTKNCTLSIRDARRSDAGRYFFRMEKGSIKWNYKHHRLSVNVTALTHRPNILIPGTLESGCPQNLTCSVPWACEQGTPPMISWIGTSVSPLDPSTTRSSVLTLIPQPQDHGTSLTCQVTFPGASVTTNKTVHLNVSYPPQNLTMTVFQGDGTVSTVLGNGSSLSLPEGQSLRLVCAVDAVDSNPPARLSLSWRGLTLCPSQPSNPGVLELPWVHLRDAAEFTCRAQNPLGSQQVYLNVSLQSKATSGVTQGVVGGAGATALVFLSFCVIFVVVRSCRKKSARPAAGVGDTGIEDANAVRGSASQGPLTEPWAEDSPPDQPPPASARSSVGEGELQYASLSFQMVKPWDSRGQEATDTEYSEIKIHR
Chain of Chromo domain-containing protein 1 (Saccharomyces cerevisiae (strain ATCC 204508 / S288c) (Baker's yeast)) (P32657 whole entry, the tested form may be a part): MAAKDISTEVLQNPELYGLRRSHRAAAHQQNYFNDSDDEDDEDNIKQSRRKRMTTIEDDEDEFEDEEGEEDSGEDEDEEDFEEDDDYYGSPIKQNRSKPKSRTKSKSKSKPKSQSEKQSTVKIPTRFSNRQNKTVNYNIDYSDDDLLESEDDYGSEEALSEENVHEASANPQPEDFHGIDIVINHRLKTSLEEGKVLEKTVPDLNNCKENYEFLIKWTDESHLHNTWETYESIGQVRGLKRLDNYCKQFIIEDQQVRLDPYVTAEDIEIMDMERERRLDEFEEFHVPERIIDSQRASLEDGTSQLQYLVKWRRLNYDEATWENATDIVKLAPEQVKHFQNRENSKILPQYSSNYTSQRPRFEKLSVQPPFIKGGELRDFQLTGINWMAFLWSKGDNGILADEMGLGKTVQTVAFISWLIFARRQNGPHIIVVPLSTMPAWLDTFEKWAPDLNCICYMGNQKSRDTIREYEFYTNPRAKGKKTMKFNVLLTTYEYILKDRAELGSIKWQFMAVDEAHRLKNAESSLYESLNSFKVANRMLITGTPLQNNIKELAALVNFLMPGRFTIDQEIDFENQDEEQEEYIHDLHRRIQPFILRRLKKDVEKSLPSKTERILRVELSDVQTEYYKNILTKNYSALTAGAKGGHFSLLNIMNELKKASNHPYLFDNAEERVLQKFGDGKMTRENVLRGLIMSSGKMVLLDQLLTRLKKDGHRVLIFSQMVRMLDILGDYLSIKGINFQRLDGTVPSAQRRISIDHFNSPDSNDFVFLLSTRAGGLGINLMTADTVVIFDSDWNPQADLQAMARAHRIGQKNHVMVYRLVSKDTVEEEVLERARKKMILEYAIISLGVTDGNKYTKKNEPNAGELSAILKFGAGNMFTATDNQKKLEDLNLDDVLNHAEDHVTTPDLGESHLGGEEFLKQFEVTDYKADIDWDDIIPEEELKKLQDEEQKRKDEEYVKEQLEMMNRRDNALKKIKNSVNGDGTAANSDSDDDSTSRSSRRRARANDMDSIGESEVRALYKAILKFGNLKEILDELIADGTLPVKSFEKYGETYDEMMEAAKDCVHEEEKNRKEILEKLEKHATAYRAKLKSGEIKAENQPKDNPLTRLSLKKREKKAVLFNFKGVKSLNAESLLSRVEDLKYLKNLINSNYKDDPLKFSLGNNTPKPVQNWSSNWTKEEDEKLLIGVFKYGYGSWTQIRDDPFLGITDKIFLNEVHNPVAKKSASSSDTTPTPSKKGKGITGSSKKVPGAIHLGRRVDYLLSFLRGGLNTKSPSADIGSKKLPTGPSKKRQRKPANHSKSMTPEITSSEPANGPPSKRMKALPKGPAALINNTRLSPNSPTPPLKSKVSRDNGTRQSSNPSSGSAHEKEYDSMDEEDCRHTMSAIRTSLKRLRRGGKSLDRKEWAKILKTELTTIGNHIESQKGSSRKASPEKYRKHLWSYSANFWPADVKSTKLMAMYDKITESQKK
Chain of Protein translocase subunit SecA (Escherichia coli (strain K12)) (P10408 whole entry): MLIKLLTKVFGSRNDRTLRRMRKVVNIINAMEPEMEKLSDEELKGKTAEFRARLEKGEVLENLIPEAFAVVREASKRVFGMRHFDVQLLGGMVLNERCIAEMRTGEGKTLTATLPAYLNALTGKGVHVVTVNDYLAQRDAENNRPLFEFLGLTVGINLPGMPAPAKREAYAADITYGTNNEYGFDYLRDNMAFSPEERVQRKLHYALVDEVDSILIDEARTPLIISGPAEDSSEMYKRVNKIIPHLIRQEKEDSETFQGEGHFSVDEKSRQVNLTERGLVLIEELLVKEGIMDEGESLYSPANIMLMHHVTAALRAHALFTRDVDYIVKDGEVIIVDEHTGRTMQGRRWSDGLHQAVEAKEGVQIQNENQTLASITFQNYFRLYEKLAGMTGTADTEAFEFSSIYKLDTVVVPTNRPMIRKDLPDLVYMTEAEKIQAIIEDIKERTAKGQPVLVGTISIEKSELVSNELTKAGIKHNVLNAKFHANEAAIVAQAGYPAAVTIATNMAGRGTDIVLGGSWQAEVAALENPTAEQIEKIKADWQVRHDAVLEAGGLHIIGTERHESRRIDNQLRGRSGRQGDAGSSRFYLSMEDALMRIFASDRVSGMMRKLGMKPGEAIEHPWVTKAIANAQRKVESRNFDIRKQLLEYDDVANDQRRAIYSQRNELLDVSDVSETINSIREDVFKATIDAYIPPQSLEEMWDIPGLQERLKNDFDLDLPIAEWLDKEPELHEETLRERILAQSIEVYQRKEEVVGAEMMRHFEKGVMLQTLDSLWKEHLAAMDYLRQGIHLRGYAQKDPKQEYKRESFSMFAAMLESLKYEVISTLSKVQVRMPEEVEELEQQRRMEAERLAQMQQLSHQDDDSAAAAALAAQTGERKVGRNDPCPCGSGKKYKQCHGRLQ

For `CSCCC(CO)NC(=O)c1sc(-c2ccccc2Cl)nc1C` (stereo not given), the Percent Effect is -3.21% in experiment [1]; 4% in experiment [2]; 7.64% in [3]; 6.5% in experiment [4]; -5.89% in the experiment on Trypanosoma cruzi; -6.16% in experiment [5]. In addition, the Percent Effect is 11.3% in experiment [6]; 6.86% in the experiment filed under Homo sapiens; 1.06% in [7]; 7.69% in experiment [8]; -4% in experiment [9].

For the molecule `Cc1ccc(C2CSCCN2C(=O)C2=CCCC2)o1` (stereo not given), the Percent Effect is -5.63% in [1]; 8.11% in experiment [2]; -2.27% in experiment [3]; 26.9% in experiment [4]; 0.684% with Trypanosoma cruzi; 1.24% in experiment [5]. Besides, the Percent Effect in experiment [6] is 2.83%; in the experiment listed under Homo sapiens, -24%; in experiment [7], 1.07%; in experiment [8] it was 6.17%; in experiment [9] it was -2.84%.

For the molecule `Cc1cc(F)ccc1S(=O)(=O)NCc1cccc(C(=O)N2CCCC2)c1`, the Percent Effect in [1] was -5.18%; in [2], 15.6%; in [3] it was 2.25%; in experiment [4], 0.935%; in the experiment on Trypanosoma cruzi, 2.64%; in experiment [5] it was -12%. The Percent Effect in [6] is 2.34%; in the experiment filed under Homo sapiens, 26.5%; in [7], 6.67%; in experiment [8] it was 9.41%; in experiment [9], -12.9%.

On to `Cn1cc(C(=O)CC2CCCN2C(=O)c2cncc3ccccc23)cn1` (stereo not given), for which the Percent Effect in experiment [1] is -2.2%; in [2] it was 6.33%; in [3] it was -4.89%; in [4], 2.04%; in the experiment on Trypanosoma cruzi it was 0.718%; in experiment [5], 4.95%. For the same molecule, the Percent Effect in experiment [6] was 5.66%; in the experiment filed under Homo sapiens it was 14.6%; in experiment [7], 5.21%; in [8], 12.7%; in [9], -15%.

As for `O=C(c1cccnc1)N1CCCC(c2cc(C(F)F)n3ncnc3n2)C1` (stereo not given), the Percent Effect is -4.9% in experiment [1]; 9.46% in experiment [2]; 12.9% in experiment [3]; 2% in experiment [4]; -5.53% in the experiment on Trypanosoma cruzi; 0.232% in experiment [5]. Moreover, the Percent Effect came to 7.64% in [6]; 8.61% in the experiment filed under Homo sapiens; 0% in [7]; 6.49% in experiment [8]; 9.01% in [9].

In the case of `CC(C1CC1)N(C(=O)NCCCn1nc2ccccn2c1=O)C1CC1` (stereo not given), the Percent Effect in experiment [1] is -5.32%; in experiment [2] it was 16.4%; in [3], -9.44%; in experiment [4], 24%; with Trypanosoma cruzi, 3.13%; in experiment [5], 20.9%. For the same molecule, the Percent Effect in [6] was 15.3%; in the experiment listed under Homo sapiens, 1.6%; in experiment [7] it was 4.3%; in experiment [8], 15%; in experiment [9] it was -6.77%.

In the case of `O=C(Nc1ccc(F)cc1)N1C[C@H]2C[C@H](C(=O)N3CCOCC3)[C@@H](C1)O2`, the Percent Effect in [1] was -1.74%; in [2] it was 7.79%; in [3] it was 3.92%; in experiment [4], 3.78%; in the experiment on Trypanosoma cruzi it was 0.493%; in experiment [5], 4.52%. The Percent Effect in [6] was 2.44%; in the experiment listed under Homo sapiens, 29.3%; in [7], 4.23%; in [8], 14.1%; in experiment [9], -6.94%.

On to `CC1CCN(CCNC(=O)c2ccccc2N2CCOCC2)CC1`, for which the Percent Effect in [1] was 0.622%; in [2] it was 11%; in experiment [3], -2.96%; in [4], 1.48%; with Trypanosoma cruzi it was -1.98%; in experiment [5] it was -2.79%. Moreover, the Percent Effect in [6] was 24.1%; in the experiment listed under Homo sapiens, 5.31%; in [7], 13.5%; in experiment [8] it was 16.1%; in [9], -2.45%.

As for `C[S+]([O-])c1nncn1CC(=O)c1ccc2c(c1)CCO2` (stereo not given), the Percent Effect in [1] is -5.7%; in experiment [2], 8.11%; in [3], -3.44%; in experiment [4], 36.4%; in the experiment on Trypanosoma cruzi, 3.23%; in experiment [5], 26.6%. The Percent Effect in experiment [6] was 12.4%; in the experiment listed under Homo sapiens, -10.5%; in experiment [7] it was 3.23%; in experiment [8], 16.1%; in [9] it was -9.11%.

For `CC(=O)N1CCC(C(=O)NCCN2CCC(C)CC2)CC1`, the Percent Effect in experiment [1] was -1.98%; in [2], 9.72%; in experiment [3] it was 11.4%; in experiment [4] it was -1.43%; in the experiment with Trypanosoma cruzi, -3.6%; in [5] it was 4.86%. The Percent Effect in experiment [6] is 18.1%; in the experiment listed under Homo sapiens, -2.5%; in experiment [7] it was 4.21%; in experiment [8] it was 5.13%; in experiment [9], -3.45%.
